# Data published in ChEMBL document CHEMBL1201862, “PubChem BioAssay data set” (2004).
# “And” between values parts separate entries of the source, which are not always exact repeats. Equal values may be shown once. Only a part of the results of these assays is listed, not drawn at random. For part of these data: Potency and affinity values are given separately. The source made the active and inactive calls. Unless noted, the rule behind the calls is not given here.
# Assays:
# [1] = biological target: Pyruvate kinase PKM (Homo sapiens) (UniProt P14618); test: qHTS Assay for Activators of Human Muscle Pyruvate Kinase.; type: functional
# [2] = biological target: Hypoxia-inducible factor 1-alpha (Homo sapiens) (UniProt Q16665); test: qHTS Assay for Identification of Small Molecule Agonists for Hypoxia Response Element Signaling Pathway. [Related pubchem assays: 915 ]; type: functional
# [3] = biological target: T1, M-phase phosphoprotein 8 (Homo sapiens) (UniProt Q99549)
# T1 sequence (whole entry): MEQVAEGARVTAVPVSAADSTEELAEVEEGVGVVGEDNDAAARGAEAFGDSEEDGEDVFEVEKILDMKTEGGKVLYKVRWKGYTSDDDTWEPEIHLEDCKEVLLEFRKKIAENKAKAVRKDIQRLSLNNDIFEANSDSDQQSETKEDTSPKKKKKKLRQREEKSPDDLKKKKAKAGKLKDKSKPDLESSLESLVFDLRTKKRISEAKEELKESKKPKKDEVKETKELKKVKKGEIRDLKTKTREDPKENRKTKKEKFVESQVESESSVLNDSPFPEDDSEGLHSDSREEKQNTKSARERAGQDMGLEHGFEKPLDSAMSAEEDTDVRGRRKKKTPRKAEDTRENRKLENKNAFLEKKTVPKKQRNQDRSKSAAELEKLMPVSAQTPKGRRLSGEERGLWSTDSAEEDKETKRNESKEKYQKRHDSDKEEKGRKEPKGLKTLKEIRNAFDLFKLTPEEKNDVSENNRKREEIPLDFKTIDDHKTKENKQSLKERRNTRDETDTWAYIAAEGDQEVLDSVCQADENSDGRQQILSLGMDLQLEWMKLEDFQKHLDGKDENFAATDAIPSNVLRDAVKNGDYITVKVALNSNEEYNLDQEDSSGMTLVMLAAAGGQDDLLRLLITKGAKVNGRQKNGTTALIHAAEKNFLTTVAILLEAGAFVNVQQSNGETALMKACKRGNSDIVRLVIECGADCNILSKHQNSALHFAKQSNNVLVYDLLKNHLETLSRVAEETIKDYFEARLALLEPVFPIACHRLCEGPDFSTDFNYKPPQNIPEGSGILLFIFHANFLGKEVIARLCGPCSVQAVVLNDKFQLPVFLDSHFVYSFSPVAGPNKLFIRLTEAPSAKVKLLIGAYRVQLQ
# [4] = biological target: ATPase family AAA domain-containing protein 5 (Homo sapiens) (UniProt Q96QE3); test: qHTS screen for small molecules that inhibit ELG1-dependent DNA repair in human embryonic kidney (HEK293T) cells expressing luciferase-tagged ELG1: Hit Confirmation using MMS Stimulated ELG1.; type: functional
# [5] = DNA binders by acridine orange displacement, dose response, counter-screen for EWS/Fli inhibitor project, biochemical, fluorescence polarization, cherry-pick (AID 720586)
# [6] = biological target: T2, DNA polymerase eta (Homo sapiens) (UniProt Q9Y253); test: qHTS for Inhibitors of Polymerase Eta: Confirmatory Assay for Cherry-picked Compounds.; type: functional
# T2 sequence (whole entry): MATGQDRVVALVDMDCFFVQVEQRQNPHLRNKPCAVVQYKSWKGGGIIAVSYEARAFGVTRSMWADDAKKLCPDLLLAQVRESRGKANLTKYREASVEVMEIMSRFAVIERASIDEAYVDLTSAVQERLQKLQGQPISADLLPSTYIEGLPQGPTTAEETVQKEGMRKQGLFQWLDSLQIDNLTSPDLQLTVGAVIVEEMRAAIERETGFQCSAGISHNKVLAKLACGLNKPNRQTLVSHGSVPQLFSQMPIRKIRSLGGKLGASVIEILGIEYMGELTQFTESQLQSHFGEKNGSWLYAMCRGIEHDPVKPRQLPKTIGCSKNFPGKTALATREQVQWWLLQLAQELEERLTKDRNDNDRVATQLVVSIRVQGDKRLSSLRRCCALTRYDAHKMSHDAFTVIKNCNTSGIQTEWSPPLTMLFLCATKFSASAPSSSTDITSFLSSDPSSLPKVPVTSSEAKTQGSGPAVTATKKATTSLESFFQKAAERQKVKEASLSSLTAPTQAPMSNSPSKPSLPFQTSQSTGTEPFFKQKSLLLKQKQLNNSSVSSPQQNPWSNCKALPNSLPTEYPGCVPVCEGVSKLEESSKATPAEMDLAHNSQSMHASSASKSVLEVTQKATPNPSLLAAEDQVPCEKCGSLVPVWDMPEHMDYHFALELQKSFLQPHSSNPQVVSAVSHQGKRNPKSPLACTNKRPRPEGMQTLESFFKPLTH
# [7] = biological target: Nuclear factor erythroid 2-related factor 2 (Homo sapiens) (UniProt Q16236)
# [8] = biological target: T3, DNA polymerase kappa (Homo sapiens) (UniProt Q9UBT6)
# T3 sequence (whole entry): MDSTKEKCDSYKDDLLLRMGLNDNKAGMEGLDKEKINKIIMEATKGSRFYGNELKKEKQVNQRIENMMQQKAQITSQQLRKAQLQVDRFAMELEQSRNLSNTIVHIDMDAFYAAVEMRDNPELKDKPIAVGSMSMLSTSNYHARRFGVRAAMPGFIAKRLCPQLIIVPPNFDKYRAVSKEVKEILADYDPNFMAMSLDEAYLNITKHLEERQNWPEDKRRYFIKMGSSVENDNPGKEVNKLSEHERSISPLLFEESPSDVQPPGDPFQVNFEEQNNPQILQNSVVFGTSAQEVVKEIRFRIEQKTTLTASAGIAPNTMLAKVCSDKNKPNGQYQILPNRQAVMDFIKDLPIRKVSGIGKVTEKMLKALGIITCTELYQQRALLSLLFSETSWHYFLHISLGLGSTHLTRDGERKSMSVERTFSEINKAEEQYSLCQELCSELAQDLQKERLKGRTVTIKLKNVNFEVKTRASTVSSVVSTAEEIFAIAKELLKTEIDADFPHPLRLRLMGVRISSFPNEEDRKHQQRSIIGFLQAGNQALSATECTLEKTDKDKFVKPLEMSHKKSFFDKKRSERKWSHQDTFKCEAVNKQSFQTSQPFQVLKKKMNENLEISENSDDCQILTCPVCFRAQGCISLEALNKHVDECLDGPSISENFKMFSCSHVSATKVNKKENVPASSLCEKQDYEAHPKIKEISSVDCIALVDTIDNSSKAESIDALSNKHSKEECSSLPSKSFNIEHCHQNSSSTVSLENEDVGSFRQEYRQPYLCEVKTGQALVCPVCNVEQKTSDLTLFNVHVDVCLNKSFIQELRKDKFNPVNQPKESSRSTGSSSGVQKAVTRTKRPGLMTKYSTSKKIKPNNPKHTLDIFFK
# Sequence of Hypoxia-inducible factor 1-alpha (Homo sapiens) (Q16665 whole entry, looked up): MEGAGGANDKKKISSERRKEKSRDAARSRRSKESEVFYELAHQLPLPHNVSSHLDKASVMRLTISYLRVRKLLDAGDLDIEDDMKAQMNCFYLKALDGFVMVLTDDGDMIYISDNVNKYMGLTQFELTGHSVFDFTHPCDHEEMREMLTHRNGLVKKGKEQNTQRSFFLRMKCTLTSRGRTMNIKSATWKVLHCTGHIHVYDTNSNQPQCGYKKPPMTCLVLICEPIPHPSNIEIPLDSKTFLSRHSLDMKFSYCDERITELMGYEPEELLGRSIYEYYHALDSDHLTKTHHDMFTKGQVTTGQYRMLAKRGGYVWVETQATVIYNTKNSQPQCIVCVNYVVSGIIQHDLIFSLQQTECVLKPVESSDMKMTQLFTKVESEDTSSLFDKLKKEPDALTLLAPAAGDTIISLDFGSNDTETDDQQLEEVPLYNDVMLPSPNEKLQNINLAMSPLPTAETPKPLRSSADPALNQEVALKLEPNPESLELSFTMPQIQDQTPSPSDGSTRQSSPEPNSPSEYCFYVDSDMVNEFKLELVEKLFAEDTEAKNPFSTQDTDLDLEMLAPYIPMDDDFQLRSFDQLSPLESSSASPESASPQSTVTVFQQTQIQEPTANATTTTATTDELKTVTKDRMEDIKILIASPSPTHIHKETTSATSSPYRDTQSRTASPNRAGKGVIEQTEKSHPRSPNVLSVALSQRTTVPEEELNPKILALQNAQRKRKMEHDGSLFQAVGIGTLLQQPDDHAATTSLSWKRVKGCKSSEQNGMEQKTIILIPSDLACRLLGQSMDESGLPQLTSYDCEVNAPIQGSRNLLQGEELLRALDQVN
# Sequence of Pyruvate kinase PKM (Homo sapiens) (P14618 2-531 limits assumed): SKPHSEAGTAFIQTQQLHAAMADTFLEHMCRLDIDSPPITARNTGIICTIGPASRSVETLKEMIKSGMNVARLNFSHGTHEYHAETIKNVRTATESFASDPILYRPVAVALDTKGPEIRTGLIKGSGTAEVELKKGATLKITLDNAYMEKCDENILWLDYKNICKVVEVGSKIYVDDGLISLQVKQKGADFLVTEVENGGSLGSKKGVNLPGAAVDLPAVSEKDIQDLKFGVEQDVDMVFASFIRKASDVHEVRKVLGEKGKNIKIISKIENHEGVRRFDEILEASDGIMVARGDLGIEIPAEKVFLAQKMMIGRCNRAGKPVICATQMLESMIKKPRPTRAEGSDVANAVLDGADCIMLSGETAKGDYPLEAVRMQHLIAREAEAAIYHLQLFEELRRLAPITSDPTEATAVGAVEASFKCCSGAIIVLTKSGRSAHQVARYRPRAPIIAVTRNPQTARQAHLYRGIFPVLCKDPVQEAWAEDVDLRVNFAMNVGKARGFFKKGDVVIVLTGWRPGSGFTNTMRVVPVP
# Sequence of Nuclear factor erythroid 2-related factor 2 (Homo sapiens) (Q16236 whole entry): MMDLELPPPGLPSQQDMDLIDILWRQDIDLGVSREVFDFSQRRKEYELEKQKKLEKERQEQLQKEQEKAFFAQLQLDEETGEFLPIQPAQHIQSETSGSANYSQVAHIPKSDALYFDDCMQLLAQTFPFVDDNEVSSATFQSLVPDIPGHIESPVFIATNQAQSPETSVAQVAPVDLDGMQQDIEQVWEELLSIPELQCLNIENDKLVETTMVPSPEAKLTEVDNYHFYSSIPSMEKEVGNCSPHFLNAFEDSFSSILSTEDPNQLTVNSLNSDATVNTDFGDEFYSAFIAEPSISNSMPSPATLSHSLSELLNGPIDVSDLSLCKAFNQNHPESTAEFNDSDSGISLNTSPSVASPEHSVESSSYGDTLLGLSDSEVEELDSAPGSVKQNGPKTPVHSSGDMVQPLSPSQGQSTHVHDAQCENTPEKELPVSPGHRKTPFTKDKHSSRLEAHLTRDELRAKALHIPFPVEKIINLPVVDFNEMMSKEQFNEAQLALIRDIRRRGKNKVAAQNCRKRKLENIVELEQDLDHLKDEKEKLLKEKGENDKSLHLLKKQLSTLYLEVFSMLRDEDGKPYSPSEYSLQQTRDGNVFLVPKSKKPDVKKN
# Sequence of ATPase family AAA domain-containing protein 5 (Homo sapiens) (Q96QE3 whole entry, the tested form may be a part): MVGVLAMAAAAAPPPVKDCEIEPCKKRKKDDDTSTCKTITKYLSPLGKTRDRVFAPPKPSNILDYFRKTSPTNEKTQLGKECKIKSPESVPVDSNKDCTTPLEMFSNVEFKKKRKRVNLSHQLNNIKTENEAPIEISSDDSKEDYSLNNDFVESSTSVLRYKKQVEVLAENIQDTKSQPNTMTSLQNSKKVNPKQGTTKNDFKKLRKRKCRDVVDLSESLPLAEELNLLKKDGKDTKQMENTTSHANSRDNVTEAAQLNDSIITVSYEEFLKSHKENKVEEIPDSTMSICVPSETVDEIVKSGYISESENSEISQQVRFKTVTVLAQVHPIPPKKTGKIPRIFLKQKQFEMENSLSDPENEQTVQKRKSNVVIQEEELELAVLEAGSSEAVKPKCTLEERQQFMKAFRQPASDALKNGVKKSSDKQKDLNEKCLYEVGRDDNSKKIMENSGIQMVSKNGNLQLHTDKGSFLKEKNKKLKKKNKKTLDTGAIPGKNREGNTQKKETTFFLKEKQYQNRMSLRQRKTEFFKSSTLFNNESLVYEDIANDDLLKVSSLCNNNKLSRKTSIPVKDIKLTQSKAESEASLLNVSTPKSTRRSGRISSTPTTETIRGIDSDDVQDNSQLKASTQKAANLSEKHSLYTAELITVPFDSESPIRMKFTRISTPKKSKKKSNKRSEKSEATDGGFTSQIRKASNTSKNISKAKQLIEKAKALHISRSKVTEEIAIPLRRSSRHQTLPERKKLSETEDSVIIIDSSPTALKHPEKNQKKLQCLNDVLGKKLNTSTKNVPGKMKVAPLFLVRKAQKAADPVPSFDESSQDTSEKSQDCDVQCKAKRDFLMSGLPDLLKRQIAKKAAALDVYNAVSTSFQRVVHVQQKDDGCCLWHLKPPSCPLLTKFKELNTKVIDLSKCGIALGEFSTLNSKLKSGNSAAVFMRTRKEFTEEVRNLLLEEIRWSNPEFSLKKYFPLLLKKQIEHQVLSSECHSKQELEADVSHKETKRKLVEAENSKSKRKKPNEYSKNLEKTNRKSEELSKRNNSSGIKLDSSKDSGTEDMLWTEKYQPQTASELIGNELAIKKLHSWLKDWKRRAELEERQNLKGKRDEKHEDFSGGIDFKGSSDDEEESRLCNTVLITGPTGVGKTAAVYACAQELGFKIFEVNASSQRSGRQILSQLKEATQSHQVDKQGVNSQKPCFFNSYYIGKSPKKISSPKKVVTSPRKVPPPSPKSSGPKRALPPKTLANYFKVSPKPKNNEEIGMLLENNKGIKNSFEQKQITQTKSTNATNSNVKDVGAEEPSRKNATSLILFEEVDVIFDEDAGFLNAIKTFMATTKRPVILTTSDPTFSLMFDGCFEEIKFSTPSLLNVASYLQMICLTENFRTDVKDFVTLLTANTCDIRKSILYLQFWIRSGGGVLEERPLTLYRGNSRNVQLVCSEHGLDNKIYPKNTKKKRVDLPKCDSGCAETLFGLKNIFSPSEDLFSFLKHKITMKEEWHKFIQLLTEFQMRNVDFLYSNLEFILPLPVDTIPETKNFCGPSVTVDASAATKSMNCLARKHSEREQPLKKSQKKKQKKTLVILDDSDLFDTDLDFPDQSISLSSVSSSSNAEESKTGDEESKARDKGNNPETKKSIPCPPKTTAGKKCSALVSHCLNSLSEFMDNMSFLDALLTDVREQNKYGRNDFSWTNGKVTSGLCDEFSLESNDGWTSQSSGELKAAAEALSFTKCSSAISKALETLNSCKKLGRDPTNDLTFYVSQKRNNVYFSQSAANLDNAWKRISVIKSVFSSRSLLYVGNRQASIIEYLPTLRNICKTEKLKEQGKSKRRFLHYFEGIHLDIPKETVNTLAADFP
compound,measurement,setting,value
N[C@H](CCC(=O)O)C(=O)O,Potency,[1],inactive
O=C(O)Cc1ccccc1Nc1c(Cl)cccc1Cl,Potency,[2],6.31 µM (active) and 25.1 µM (active)
same,Potency,[3],inactive
O=C(O)c1cc(/N=N/c2ccc(S(=O)(=O)Nc3ccccn3)cc2)ccc1O,Potency,[4],inactive
COc1ccc(C2=Nn3c(nnc3-c3ccccc3F)SC2)cc1OC1CCOC1 (configuration not stated),AbsAC35,[5],137 µM (active)
Nc1nc2cc3c(cc2cc1C(=O)NCCc1c[nH]c2ccccc12)OCO3,AbsAC35,[5],251 µM (active)
CC(C)(O)c1ccccc1CC[C@@H](SCC1(CC(=O)O)CC1)c1cccc(/C=C/c2ccc3ccc(Cl)cc3n2)c1,Potency,[6],213 µM (active)
"CISPLATIN, CHEMBL11359",GI50,P388/ADR,0.561 µM
same,GI50,SN12K1,4.06 µM
same,GI50,P388,0.248 µM
CC(=O)OCc1ccccc1,Potency,[7],30.6 µM (active)
Cc1cc(C)c(NC(=O)Cn2c(=O)n(Cc3ccc(C(=O)NCc4ccco4)cc3)c(=O)c3sccc32)c(C)c1,Potency,[8],299 µM (active)
